Screening data (PubChem)
CF NFkB block: cystic fibrosis NF-kB activation inhibition; KKLEB NF-kB-GFP reporter, PAF-induced, GFP fluorescence overnight; inhibition, % at 5 µM; 0.86% of 360,000 active;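 active means at least 50% inhibition at 5 µM, scaled per plate between neutral and stimulator controls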;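 further: PAF is a Pseudomonas aeruginosa culture filtrate used as stimulus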
TROY NFkB inh: inhibitors of TROY-dependent NF-kB signaling | Q293 LMP1-TROYcd NF-kB luciferase reporter, 4 h | inhibition, % at 10 µM | 0.98% of 360,000 active;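 active means compounds whose plate-normalised and pattern-corrected inhibition of the luciferase reporter signal at the single screening dose is 50% or more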
LGR2 inh: Drosophila LGR2 receptor signaling inhibition. 0.35% of 380,000 active. HEK293 LGR2, CRE-luciferase, bursicon-stimulated, 4 h. inhibition, % at 9.99 µM;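 active means drop in luminescence signal, shown as inhibition above about 50% in the replicate tests, limit read from the data, passing the limit was not always enough; inconclusive means probably only some replicates passing the limit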;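 further: agonist challenge used bursicon conditioned medium at about half maximal strength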
EWS-Fli block: EWS/Fli transcriptional activity inhibition. inhibition, % at 12.6 µM. A673 NR0B1-luciferase reporter, viability-normalised. 0.67% of 350,000 active;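 active means mean inhibition of at least 50% after viability correction, with every replicate also passing that limit; inconclusive means mean reaches 50% but only one of two replicates passes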;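 further: firefly luciferase signal divided by Alamar Blue viability fluorescence both relative to DMSO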
KKLEB tox: CF airway cell cytotoxicity counter-screen | KKLEB CF airway cells viability, ATPlite luminescence, overnight; stronger effect = lower value; cells stimulated with P. aeruginosa culture filtrate | activity change (cytotoxicity), % at 5 µM | 0.36% of 360,000 active;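 active means corrected activity change at or below -50% at 5 µM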
TWEAK-Fn14 inh: TWEAK-Fn14 signaling inhibition; TWEAK-stimulated Fn14 reporter cells, luciferase luminescence, 8 h; inhibition, % at 10 µM; 2% of 360,000 active; AID 1159606; in the data active means inhibition above about 50%
CF NFkB conf: CF NF-kB inhibition confirmation, single concentration; 64% of 1,300 active; inhibition, % at 5 µM; AID 602472; KKLEB CF airway cells, PAF-induced NF-kB-GFP fluorescence, overnight; shares compounds with CF NFkB block; in the data active means inhibition above about 40%;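 further: stimulus PAF is a Pseudomonas aeruginosa filtrate and not platelet activating factor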
A number is an active result; 0 = inactive; ? = inconclusive; - = no result given. Most compounds without a hit are left out; they make up all but 2.6% or so of the library.

SMILES	CF NFkB block	TROY NFkB inh	LGR2 inh	EWS-Fli block	KKLEB tox	TWEAK-Fn14 inh	CF NFkB conf
COc1ccc(CN2C(=O)[C@@H]3[C@H]4C(=O)O[C@H](c5ccccc5)[C@@H](C)N(C)C(=O)CC/C=C/[C@H]4O[C@@]34C=CCN(Cc3ccccc3)C(=O)[C@@H]24)cc1	-	-	-	0	-	-	-
CN1CCN(c2ccccc2NC(=O)c2ccc(-c3ccc(Cl)c(Cl)c3)o2)CC1	0	0	0	0	0	0	-
COc1cc(OC)cc(-c2c(C#Cc3ccsc3)c3cc(-c4cccc5[nH]cc(C=O)c45)ccc3n2C)c1	73	0	0	0	0	0	0
CC1CC2=C(C(=O)O1)C(c1ccc(Cl)cc1)Nc1ccccc1N2 (stereo unspecified)	0	0	0	0	0	0	-
CC(C)(C)S(=O)N1Cc2cc(C(=O)NCC(F)(F)F)nc(-c3cccc(-c4cccc(F)c4)c3)c2[C@@H]1CCO (stereo partly specified)	78	0	0	0	0	53	65
Cc1cccc(-c2ccc([C@@H]3[C@H]4CN(Cc5cncnc5)CCCCN4[C@H]3CO)cc2)c1	-	-	0	0	-	-	-
C[C@@H]1CN([C@H](C)CO)C(=O)c2cc(-c3ccc(F)cc3)cnc2O[C@H]1CN(C)C(=O)Cc1ccccc1	-	-	0	0	-	-	-
C[C@H]1CN([C@@H](C)CO)C(=O)c2cc(NC(=O)Nc3ccc(C(F)(F)F)cc3)ccc2O[C@@H]1CN(C)S(=O)(=O)c1ccc(Cl)cc1	-	-	0	0	-	-	-
O=C(/C=C/c1ccc(O)c([N+](=O)[O-])c1)c1ccc2ccccc2c1	0	0	0	0	0	0	-
COc1ccc(NC(=O)c2ccccc2Cl)c(NC(=O)c2ccco2)c1	0	0	0	0	0	0	-
CC(C)(C)N(Cc1ccccc1)C(=O)COC(=O)c1ccc([N+](=O)[O-])o1	0	0	0	0	0	0	-
CCSc1nnc(NC(=O)c2cccc(OCc3c(C)noc3C)c2)s1	0	0	-	-	0	0	-
C[C@H](CO)N1C[C@H](C)[C@H](CN(C)Cc2ccc(C(F)(F)F)cc2)OCCCC[C@H](C)Oc2ccc(NC(=O)Nc3ccccc3)cc2C1=O	-	-	0	0	-	-	-
Cc1ccccc1C(=O)N1CCN(c2ccc(NC(=O)CSc3ccc(Cl)cc3)cc2)CC1	61	0	-	-	0	0	71
CS(=O)(=O)N1[C@H](C#N)[C@H](c2ccccc2-c2ccccc2)[C@H]1CO	-	-	0	0	-	-	-
C[C@H]1CN([C@@H](C)CO)C(=O)c2cccc(NC(=O)c3nc4ccccc4s3)c2O[C@H]1CN(C)CC1CCCCC1	-	-	0	0	-	-	-
Cc1ccc(C)c(S(=O)(=O)N(C(=O)c2ccncc2)c2ccc(OC(=O)c3ccncc3)cc2)c1	69.0	67.9	95.6	0	0	84.3	85.0
CCCCCCCCCCCC(=O)c1c(O)cccc1O	71.4	0	-	0	0	0	41.5
Nc1c(C(=O)N2CCOCC2)sc2nc3c(cc12)CCC3	0	0	0	0	0	0	-
O=S(=O)(c1ccc(Br)cc1)c1cnc2ccccc2n1	57	0	0	0	0	55	49
CCN(C(=O)COC(=O)c1ccc([N+](=O)[O-])o1)c1cccc2ccccc12	65.6	0	0	0	0	0	0
CC(=O)c1sc(NC(=O)CCS(=O)(=O)c2ccc(C)cc2)nc1C	56.5	0	0	0	0	0	0
COc1ccc(-c2ccc3c(c2)S(=O)(=O)c2cccc(C(=O)NCc4ccccc4Cl)c2C3=O)cc1OC	0	0	0	0	0	0	-
C=C1C(=O)O[C@@]23[C@H]1CC[C@@H](C)[C@@H]2CC[C@@]1(C)O[C@@H]31	53.5	0	-	-	0	0	70.5
NS(=O)(=O)c1ccc(CCNC(=O)c2ccc(C#CC3(O)CCCCC3)cc2)cc1	81.2	56.2	0	0	0	0	80.3
SMILES	CF NFkB block	TROY NFkB inh	LGR2 inh	EWS-Fli block	KKLEB tox	TWEAK-Fn14 inh	CF NFkB conf
Cc1cccc(Nc2nc(N)nc(CCl)n2)c1	0	0	0	0	0	0	-
COc1ccc(-c2ccc(F)cc2)cc1[C@H]1[C@H]2C=CC[C@@H](C)[C@@H]2C(=O)N1Cc1ccccc1	75.1	0	0	0	0	0	0
O=C1NC(=S)N/C1=C\c1cccnc1	54	0	0	0	0	50	64
CCCC1O[C@@H]2C[C@H]3[C@@H]4CCC5=CC(=O)C=C[C@]5(C)[C@H]4[C@@H](O)C[C@]3(C)[C@]2(C(=O)CO)O1 (stereo partly specified)	90	0	0	0	0	0	0
C=C1C(=O)O[C@@H]2[C@H]3O[C@]3(C)CC/C=C(\C)CC[C@@H]12	69	0	0	0	0	0	77
C[C@H](O)C#Cc1cnc2c(c1)C(=O)N([C@H](C)CO)C[C@H](C)[C@@H](CN(C)Cc1ccccn1)O2	-	-	0	0	-	-	-
COc1cc(C(=O)O/N=C(\N)Cc2ccc([N+](=O)[O-])cc2)cc(OC)c1OC	0	0	-	0	0	0	-
COc1ccc(S(=O)(=O)N2c3cc(C)ccc3OCC2C(C)(C)C)cc1 (stereo unspecified)	50	0	-	-	0	0	59
NC(N)=NN=C(c1ccc(F)cc1)c1ccc(C(F)(F)F)cc1	72.1	0	?	0	0	55.9	80.8
CN1CCCN(c2ncnc3scc(-c4ccc(F)cc4)c23)CC1	0	0	0	0	0	0	-
C[C@H](CO)N1C[C@H](C)[C@@H](CN(C)C(=O)NC2CCCCC2)Oc2ccc(NS(=O)(=O)c3ccc(Cl)cc3)cc2C1=O	-	-	0	0	-	-	-
CNC[C@H]1Oc2c(NC(=O)NC3CCCCC3)cccc2C(=O)N([C@H](C)CO)C[C@@H]1C	-	-	0	0	-	-	-
COc1cc(C(=O)Nc2cccc(NC(=O)c3ccccc3)c2)cc(OC)c1OC	0	0	0	0	0	0	-
Cc1cc(C(=O)CSc2nc3ccccc3[nH]2)c(C)n1C	0	0	-	-	0	0	-
O=C(COC(=O)c1ccc2ncsc2c1)Nc1ccc(OC(F)(F)F)cc1	52	0	0	0	0	0	0
COc1ccc(-c2c([C@H]3[C@H]4C=CC[C@@H](C)[C@@H]4C(=O)N3Cc3ccccc3)ccc3ccccc23)cc1OC	62.2	0	0	0	0	0	45.6
CCOc1cccc2sc(NC(=O)CCS(=O)(=O)c3ccccc3)nc12	58.9	0	0	0	0	0	0
COc1ccc(OC)c(/C=C/C(=O)N2C(=O)c3cccc(N)c3C2=O)c1	60.2	0	0	0	0	100.4	0
CN(C(=O)c1ccno1)c1nnc(-c2ccccn2)s1	0	0	-	-	0	0	-
C[C@H]1CN([C@@H](C)CO)C(=O)c2cc(-c3ccc(F)cc3)cnc2O[C@@H]1CN(C)Cc1cncnc1	-	-	0	0	-	-	-
COc1cc(/C=C/C(=O)N2C(=O)c3cccc(N)c3C2=O)cc(OC)c1OC	64.2	0	0	0	0	91.9	0
Cc1cnc(NC(=O)CCCc2nc3ccccc3s2)s1	83.6	0	-	-	0	0	88.6
Cc1ccc2c(c1)C(=O)C(=O)N2Cc1ccc(Cl)cc1	54	0	0	0	0	0	0
